Ba/F3 V617F tox: loss of viability in JAK2V617F-driven Ba/F3 cells; Ba/F3 EpoR-JAK2V617F viability, ATP luminescence; inhibition, % at 5.6 µM; 1.1% of 220,000 active;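 active means inhibition above the campaign mean plus 3 SD over all tested compounds, cut at about 24% in these data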;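 further: cytokine-independent growth of Ba/F3 cells driven by EpoR plus mutant JAK2; 0% = DMSO-treated cells and 100% = JAK inhibitor I control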
IEC-6 cytotox: kills IEC-6 intestinal cells in KLF5 counter-screen. IEC-6 cytotoxicity, luminescence viability. inhibition, % at 5 µM. 0.78% of 290,000 active. AID 1825;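 further: 0% = plate median of test compound wells and 100% = cytotoxic reference compound wells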
BaF3 tox: parental Ba/F3 viability inhibition as JAK2V617F counter-screen; CellTiter-Glo ATP luminescence; inhibition, % at 5.6 µM; 1.1% of 220,000 active;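 active means inhibition above a per-campaign cutoff, the mean inhibition of all tested compounds plus 3 SD, cut at about 27% in these data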;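 further: 0% = DMSO wells and 100% = JAK Inhibitor I control wells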
APP 5UTR inh: APP translation inhibition. SH-SY5Y APP 5'UTR-luciferase reporter, luminescence. 0.82% of 190,000 active. inhibition, % at 2 µM;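 active means inhibition above a set limit, derived from the sample mean plus 3 SD, cut at about 45% in these data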
KLF5 inhibitor: kruppel-like factor 5 inhibition | inhibition, % at 5 µM | AID 1700 | 0.23% of 290,000 active | DLD-1 KLF5 promoter-luciferase reporter, luminescence;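 active means inhibition above a per-plate limit of that plate's mean compound inhibition plus 3 SD, cut at about 60% in these data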;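 further: 0% = DMSO wells and 100% = LY294002 at 200 µM; higher means less KLF5 promoter-driven luciferase light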
IEC-6 tox confirm: confirmation of cytotoxic compounds in rat IEC-6 intestinal epithelial cells; shares compounds with IEC-6 cytotox; IEC-6 rat intestinal epithelial viability, luminescence; inhibition, % at 5 µM; 63% of 1,900 active; AID 1907;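 further: 0% = vehicle and 100% = reference cytotoxic drug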
Active calls of the source: *; . = no result given. Most compounds without a hit are left out; they make up all but 1.9% or so of the library. Unless noted, no stated cut-off is given here; in the data, active means inhibition above about 22%; inactive means the rest.

SMILES	Ba/F3 V617F tox	IEC-6 cytotox	BaF3 tox	APP 5UTR inh	KLF5 inhibitor	IEC-6 tox confirm
CCCCOc1ccccc1C(=O)NNC(=S)NC(=O)c1ccccc1[N+](=O)[O-]	.	25*	.	.	15	7
O=C(CN1CCc2cc3c(cc2C1)OCCCO3)Nc1cccc(Br)c1	.	-5	.	.	-6	.
CCOc1cc(CNCCc2ccc(S(N)(=O)=O)cc2)ccc1OCc1ccc(Cl)cc1	14	24*	18	18	25	12
COc1cc(/C=N/NC(=O)C(Cc2c[nH]c3ccccc23)NC(=O)OCC(C)C)cc([N+](=O)[O-])c1O (stereo not given)	4	2	6	-3	27	.
O=C(Nc1ccc2nc(-c3cccs3)[nH]c2c1)c1cccs1	-3	-3	1	-30	-50	.
COC1CCCN(Cc2cn(C)nc2-c2ccc(Oc3ccccc3)cc2)C1 (stereo not given)	4	4	7	12	16	.
Nc1nc(-c2ccccc2)cc(N2CCCCC2)n1	70*	82*	77*	94*	61	59*
COc1cccc(-c2cc3nc(-c4ccccc4)cc(=O)n3[nH]2)c1	.	78*	.	.	22	53*
Nc1nc(Nc2ccccc2)nc2ccccc12	11	22*	15	-155	-71	15
O=c1oc(-c2cccs2)nc2ccccc12	0	4	2	-2	-10	.
C=CCOC(=O)c1c(C)nc2cc3c(cc2c1C)OCO3	5	4	5	-14	-17	.
Cc1ccc(C)c(NC(=O)Cn2nnc(C(=O)NCc3ccco3)c2N)c1	.	24*	.	.	41	18
Brc1ccc2ncnc(NCc3ccccc3)c2c1	1	12	10	9	-8	.
O=C(Oc1ccc(Nc2ncnc3ccccc23)cc1)c1cccnc1	3	12	3	12	3	.
COCc1cc(CN2CCN(C)CC2)c(O)c2ncccc12	-5	-4	2	-2	-26	.
CCOc1ccc2[nH]c3c(N4CCc5ccccc5C4)ncnc3c2c1	5	40*	-3	.	12	90*
N#Cc1nccnc1S(=O)(=O)c1cccs1	92*	40*	35*	.	-10	82*
CC(/C=C/c1ccccc1)=N\NC(=O)c1ccc(Br)cc1	2	8	7	13	-30	.
C/C(=N\Nc1ncnc2sc(C)c(C)c12)c1ccccn1	.	91*	.	.	24	94*
O=C(CCn1nc(-c2ccc(Cl)cc2)ccc1=O)N1CCN(c2ccccc2)CC1	.	0	.	.	-4	.
COc1ccc(OC)c(Nc2c3ccccc3nc3ccccc23)c1	.	46*	.	.	11	13
CCCC(=O)NC(c1ccccc1)c1ccc2cccnc2c1O (stereo not given)	.	42*	.	.	89*	66*
Cc1cc2c(cc1C)C(c1ccccc1OC(C)C)CC(=O)N2 (stereo not given)	.	44*	.	.	27	31*
Cc1ccc2c(CC(=O)NC3CCS(=O)(=O)C3)coc2c1C (stereo not given)	.	-4	.	.	-41	.
CCCn1nc(NS(=O)(=O)c2cccc3nonc23)c2cc3ccccc3nc21	.	-1	.	.	-22	.
SMILES	Ba/F3 V617F tox	IEC-6 cytotox	BaF3 tox	APP 5UTR inh	KLF5 inhibitor	IEC-6 tox confirm
COc1ccccc1-n1cnc2cc(NCc3ccco3)ccc21	74*	80*	78*	94*	56	56*
COc1cc(C(=O)Nc2ccc3c(c2)nc(C)n3C)cc(OC)c1OC	.	30*	.	.	20	19
CCOC(=O)C(=CNc1cc(C)nn1C(C)(C)C)C(=O)OCC	-2	0	9	.	11	.
COc1ccccc1CNC(=O)C1CCN(S(=O)(=O)c2ccc3c(c2)NC(=O)CO3)CC1	.	-11	.	.	3	.
O=C(Nc1ccc(Cl)c(Cl)c1)Nc1ccon1	.	74*	.	.	17	58*
COc1ccc(C(=O)NN(C)c2nc(-c3ccccc3)nnc2C(F)(F)F)cc1	4	-3	12	11	1	.
O=C(OCn1ncc(Br)c(Br)c1=O)c1ccc(F)cc1	85*	36*	93*	96*	26	62*
CCCSc1nsc(SCCC)c1C#N	-4	1	2	-1	-14	.
CCOc1ccc(CCNC(=O)CCNC(=O)c2ccco2)cc1OCC	.	2	.	.	-36	.
CCOC(=O)c1[nH]c(C)c(/C(O)=C2\C(=O)C(=O)N(CCCN3CCOCC3)C2c2cccs2)c1C (stereo not given)	70*	59*	72*	.	33	10
